Consider five molecules from PubChem BioAssay.

Molecules are shown by their SMILES. The source made the active and inactive calls.

The nature of experiment [1]: small molecules captured by biotinylated probe aFSTL3 – biochemical, small-molecule microarray, fluorescence 635/667, stem cell growth factor project, primary screen (AID 1064).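 Note: measures binding of the biotinylated anti-FSTL3 antibody to printed compounds.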 The settings on record: higher = more signal.
Experiment [2] in a line: binders from COS7 lysate, DM2A8 probe, primary screen, torsin A project, cell lysate, small-molecule microarray, fluorescence 635/667 (AID 1065). The note with it: higher = more signal, COS7 lysate expressing mutant human TOR1A.
The nature of experiment [3]: small molecules captured by biotinylated probe aFGF2 – biochemical, small-molecule microarray, fluorescence 635/667, stem cell growth factor project, primary screen (AID 1067).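 Note: measures binding of biotinylated aFGF2 protein to printed compounds on slides; z-score merges feature fluorescence and signal-to-noise across triplicate slides.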 The note with it: higher = more signal.
The nature of experiment [4]: small molecules captured by biotinylated probe aFGF10 – biochemical, small-molecule microarray, fluorescence 635/667, stem cell growth factor project, primary screen (AID 1071).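 Note: score merges 667 nm spot intensity and signal to noise from triplicate slides.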 The note with it: higher = more signal.
Experiment [5] has as its target Neurogenic locus notch homolog protein 2 (Homo sapiens) (UniProt Q04721). In words: small molecules binding Notch2 protein – biochemical, small-molecule microarray, 635 nm fluorescence, stem cell growth factors, primary screen (AID 1073). The settings on record: higher = more signal.
Experiment [6] addresses Pro-neuregulin-1, membrane-bound isoform (Homo sapiens) (UniProt Q02297). Put plainly: small molecules binding neuregulin-1 protein – biochemical, small-molecule microarray, fluorescence 635/667, psychiatric disease protein project, primary screen (AID 1075).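 Note: score combines 667 nm spot fluorescence with signal to noise.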 The settings on record: NRG1 binding, 635 nm fluorescence, higher = more signal.
Experiment [7] deals with Neuregulin-1 EGF-like domain. In words: small molecules binding NRG1 EGF domain – biochemical, small-molecule microarray, 635 nm fluorescence, primary screen (AID 1081).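 Note: binding of the protein to compounds printed on small-molecule microarray slides.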 The settings on record: higher = more signal.
Experiment [8] can be described thus: FRG1 expression reporter modulators in myotubes – cell-based, C2C12 myotubes, firefly/Renilla luciferase, luminescence, FRG1 inhibition for FSHD, primary screen (AID 1084). The note with it: FRG1 promoter luciferase, higher = more signal, called active from +8 up or from −8 down.
Experiment [9] can be described thus: small molecules captured by biotinylated probe aFST – biochemical, small-molecule microarray, fluorescence 635/667, stem cell growth factor project, primary screen (AID 1086).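 Note: score merges 667 nm fluorescence with signal-to-noise of each printed compound spot.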 The note with it: higher = more signal.
A short description of experiment [10]: binders of probe aHhip on microarray, primary screen, stem cell growth factor project, biochemical, small-molecule microarray, fluorescence 635/667 (AID 1087).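 Note: score merges spot fluorescence at 667nm with spot signal to noise ratio.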 The note with it: higher = more signal.
The subject of experiment [11] is PRMT1 (protein arginine N-methyltransferase 1). Put plainly: small molecules binding arginine methyltransferase PRMT1 – biochemical, small-molecule microarray, 635 nm fluorescence, primary screen (AID 1088).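 Note: binding of Prmt1 protein to compounds spotted on small-molecule microarray slides.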 The settings on record: higher = more signal.
The nature of experiment [12]: growth effects on S. cerevisiae YJM789 – YJM789 clinical isolate, OD600, 24 h, basal, primary screen (AID 1089).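 Note: growth of clinical yeast isolate S. cerevisiae YJM 789 seeded 1000 cells per well; test concentration not given here.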 The note with it: higher = more signal, called active from +8 up or from −8 down.
Experiment [13] can be described thus: S. pombe growth modifiers, basal conditions – strain 972, OD600, 24 h, no modulator, primary screen (AID 1090).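 Note: basal condition with compound alone and no growth modifier present; test concentration not given here.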 The settings on record: S. pombe 972 growth, higher = more signal, called active from +8 up or from −8 down.
The nature of experiment [14]: budding yeast growth modifiers under rapamycin – strain BY4716, OD600, 96 h, primary screen (AID 1091). Note: test concentration not given here. The note with it: S. cerevisiae BY4716 + rapamycin, higher = more signal, called active from +8 up or from −8 down.
Experiment [15] has as its target Torsin-1A-interacting protein 2 (Homo sapiens) (UniProt Q8NFQ8). Put plainly: small molecules binding lysate-expressed LULL1 – cell lysate, human LULL1 lysate, 635/667 nm fluorescence, primary screen (AID 1092).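 Note: probe is lysate of COS7 cells overexpressing human LULL1; score merges per-feature 667 nm fluorescence with signal-to-noise.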 The settings on record: small-molecule microarray, hLULL1 lysate binding, 635 nm fluorescence; higher = more signal.
Experiment [16] is described as follows: optical density change of DRC41 E. coli – strain DRC41, OD650, 24 h, E. coli filamentation project, primary screen (AID 1093).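 Note: MC1000 strain lacking acrAB efflux and sulA so SOS filamentation is blocked; test concentration not given here.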 The settings on record: E. coli DRC41 growth, higher = more signal, called active from +8 up or from −8 down.
A short description of experiment [17]: probe aLefty2 binding to arrayed compounds – biochemical, biotinylated probe, 635/667 nm fluorescence, primary screen (AID 1094).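 Note: score merges spot fluorescence near 667 nm with spot signal-to-noise ratio.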 The settings on record: small-molecule microarray, higher = more signal.
The subject of experiment [18] is Noggin (protein binding on small-molecule microarray). Put plainly: small molecules binding Noggin protein – biochemical, 635/667 nm fluorescence, primary screen (AID 1095).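 Note: score merges 667 nm feature fluorescence with signal to noise over triplicate slides.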 The settings on record: 635 nm fluorescence, higher = more signal.
For experiment [19], the target named is Neurogenic locus notch homolog protein 3 (Homo sapiens) (UniProt Q9UM47). Put plainly: small molecules binding NOTCH3 protein – biochemical, 635/667 nm fluorescence, primary screen (AID 1096). The note with it: small-molecule microarray, 635 nm fluorescence, higher = more signal.
Chain of Neurogenic locus notch homolog protein 3 (Homo sapiens) (Q9UM47 whole entry, looked up): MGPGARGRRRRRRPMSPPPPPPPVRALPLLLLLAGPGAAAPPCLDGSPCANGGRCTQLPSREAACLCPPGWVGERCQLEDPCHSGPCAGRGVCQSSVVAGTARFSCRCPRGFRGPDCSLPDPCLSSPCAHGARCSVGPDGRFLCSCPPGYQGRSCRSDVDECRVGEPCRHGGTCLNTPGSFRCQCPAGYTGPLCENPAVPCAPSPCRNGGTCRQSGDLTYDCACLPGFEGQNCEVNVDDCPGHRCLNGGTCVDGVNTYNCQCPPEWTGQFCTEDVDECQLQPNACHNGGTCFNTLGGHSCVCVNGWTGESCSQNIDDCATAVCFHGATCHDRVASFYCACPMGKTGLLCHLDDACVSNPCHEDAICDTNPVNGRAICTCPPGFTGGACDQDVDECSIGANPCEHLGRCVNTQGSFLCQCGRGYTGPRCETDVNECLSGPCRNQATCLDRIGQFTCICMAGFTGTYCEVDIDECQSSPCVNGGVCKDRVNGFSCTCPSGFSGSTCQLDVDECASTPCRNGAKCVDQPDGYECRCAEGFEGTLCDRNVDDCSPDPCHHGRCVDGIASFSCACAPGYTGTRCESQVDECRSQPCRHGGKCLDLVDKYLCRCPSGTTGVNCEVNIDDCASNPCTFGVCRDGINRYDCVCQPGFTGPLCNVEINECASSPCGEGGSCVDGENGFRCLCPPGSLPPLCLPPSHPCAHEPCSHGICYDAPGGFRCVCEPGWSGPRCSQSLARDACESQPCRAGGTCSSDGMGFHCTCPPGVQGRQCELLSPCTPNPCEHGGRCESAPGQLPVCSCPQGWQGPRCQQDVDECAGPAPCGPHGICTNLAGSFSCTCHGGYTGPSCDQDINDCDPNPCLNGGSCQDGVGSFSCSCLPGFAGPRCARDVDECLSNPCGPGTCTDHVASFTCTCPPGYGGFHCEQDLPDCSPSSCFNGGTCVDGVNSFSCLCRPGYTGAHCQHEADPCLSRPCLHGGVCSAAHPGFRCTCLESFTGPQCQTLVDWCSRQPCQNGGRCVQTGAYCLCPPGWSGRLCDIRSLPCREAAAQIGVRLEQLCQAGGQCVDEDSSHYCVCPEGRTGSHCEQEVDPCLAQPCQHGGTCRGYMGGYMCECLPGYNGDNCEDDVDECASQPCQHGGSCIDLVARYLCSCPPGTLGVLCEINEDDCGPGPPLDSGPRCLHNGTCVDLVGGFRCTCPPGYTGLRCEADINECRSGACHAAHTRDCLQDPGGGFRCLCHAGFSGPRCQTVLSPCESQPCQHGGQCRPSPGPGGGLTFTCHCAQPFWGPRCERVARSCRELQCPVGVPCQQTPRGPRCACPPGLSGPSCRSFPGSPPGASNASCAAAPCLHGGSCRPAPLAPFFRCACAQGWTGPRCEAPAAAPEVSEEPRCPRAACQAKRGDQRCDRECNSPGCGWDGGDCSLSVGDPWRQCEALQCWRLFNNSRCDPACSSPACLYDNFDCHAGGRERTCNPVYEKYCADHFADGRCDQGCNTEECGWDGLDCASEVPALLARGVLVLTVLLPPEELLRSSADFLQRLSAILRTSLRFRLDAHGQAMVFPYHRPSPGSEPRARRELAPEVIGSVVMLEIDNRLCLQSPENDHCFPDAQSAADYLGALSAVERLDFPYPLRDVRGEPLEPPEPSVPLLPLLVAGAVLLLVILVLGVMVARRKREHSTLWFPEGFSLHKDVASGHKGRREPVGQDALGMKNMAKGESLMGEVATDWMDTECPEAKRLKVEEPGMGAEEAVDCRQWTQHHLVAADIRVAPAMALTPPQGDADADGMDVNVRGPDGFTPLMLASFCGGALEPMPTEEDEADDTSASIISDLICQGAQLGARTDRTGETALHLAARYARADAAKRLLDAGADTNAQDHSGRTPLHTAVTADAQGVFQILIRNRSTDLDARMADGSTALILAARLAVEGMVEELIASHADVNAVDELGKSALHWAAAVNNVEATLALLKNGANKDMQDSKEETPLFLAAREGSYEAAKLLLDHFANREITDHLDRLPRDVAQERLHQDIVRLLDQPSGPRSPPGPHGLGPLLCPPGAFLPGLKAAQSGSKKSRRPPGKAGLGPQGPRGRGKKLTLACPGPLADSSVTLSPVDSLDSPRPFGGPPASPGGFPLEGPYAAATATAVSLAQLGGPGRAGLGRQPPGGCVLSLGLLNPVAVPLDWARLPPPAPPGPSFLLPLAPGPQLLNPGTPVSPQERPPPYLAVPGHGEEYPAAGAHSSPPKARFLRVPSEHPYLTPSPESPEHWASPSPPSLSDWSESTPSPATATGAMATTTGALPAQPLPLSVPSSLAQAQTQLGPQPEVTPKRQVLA
Experiment [20] is described as follows: probe aEGFR binding to arrayed compounds – biochemical, biotinylated probe, 635/667 nm fluorescence, primary screen (AID 1097).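 Note: probe is a biotinylated anti-EGFR antibody binding compounds printed on slides; score combines fluorescence near 667 nm and signal to noise of each spot.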 The settings on record: small-molecule microarray, higher = more signal.

Chain of Neurogenic locus notch homolog protein 2 (Homo sapiens) (Q04721 whole entry, looked up, canonical isoform): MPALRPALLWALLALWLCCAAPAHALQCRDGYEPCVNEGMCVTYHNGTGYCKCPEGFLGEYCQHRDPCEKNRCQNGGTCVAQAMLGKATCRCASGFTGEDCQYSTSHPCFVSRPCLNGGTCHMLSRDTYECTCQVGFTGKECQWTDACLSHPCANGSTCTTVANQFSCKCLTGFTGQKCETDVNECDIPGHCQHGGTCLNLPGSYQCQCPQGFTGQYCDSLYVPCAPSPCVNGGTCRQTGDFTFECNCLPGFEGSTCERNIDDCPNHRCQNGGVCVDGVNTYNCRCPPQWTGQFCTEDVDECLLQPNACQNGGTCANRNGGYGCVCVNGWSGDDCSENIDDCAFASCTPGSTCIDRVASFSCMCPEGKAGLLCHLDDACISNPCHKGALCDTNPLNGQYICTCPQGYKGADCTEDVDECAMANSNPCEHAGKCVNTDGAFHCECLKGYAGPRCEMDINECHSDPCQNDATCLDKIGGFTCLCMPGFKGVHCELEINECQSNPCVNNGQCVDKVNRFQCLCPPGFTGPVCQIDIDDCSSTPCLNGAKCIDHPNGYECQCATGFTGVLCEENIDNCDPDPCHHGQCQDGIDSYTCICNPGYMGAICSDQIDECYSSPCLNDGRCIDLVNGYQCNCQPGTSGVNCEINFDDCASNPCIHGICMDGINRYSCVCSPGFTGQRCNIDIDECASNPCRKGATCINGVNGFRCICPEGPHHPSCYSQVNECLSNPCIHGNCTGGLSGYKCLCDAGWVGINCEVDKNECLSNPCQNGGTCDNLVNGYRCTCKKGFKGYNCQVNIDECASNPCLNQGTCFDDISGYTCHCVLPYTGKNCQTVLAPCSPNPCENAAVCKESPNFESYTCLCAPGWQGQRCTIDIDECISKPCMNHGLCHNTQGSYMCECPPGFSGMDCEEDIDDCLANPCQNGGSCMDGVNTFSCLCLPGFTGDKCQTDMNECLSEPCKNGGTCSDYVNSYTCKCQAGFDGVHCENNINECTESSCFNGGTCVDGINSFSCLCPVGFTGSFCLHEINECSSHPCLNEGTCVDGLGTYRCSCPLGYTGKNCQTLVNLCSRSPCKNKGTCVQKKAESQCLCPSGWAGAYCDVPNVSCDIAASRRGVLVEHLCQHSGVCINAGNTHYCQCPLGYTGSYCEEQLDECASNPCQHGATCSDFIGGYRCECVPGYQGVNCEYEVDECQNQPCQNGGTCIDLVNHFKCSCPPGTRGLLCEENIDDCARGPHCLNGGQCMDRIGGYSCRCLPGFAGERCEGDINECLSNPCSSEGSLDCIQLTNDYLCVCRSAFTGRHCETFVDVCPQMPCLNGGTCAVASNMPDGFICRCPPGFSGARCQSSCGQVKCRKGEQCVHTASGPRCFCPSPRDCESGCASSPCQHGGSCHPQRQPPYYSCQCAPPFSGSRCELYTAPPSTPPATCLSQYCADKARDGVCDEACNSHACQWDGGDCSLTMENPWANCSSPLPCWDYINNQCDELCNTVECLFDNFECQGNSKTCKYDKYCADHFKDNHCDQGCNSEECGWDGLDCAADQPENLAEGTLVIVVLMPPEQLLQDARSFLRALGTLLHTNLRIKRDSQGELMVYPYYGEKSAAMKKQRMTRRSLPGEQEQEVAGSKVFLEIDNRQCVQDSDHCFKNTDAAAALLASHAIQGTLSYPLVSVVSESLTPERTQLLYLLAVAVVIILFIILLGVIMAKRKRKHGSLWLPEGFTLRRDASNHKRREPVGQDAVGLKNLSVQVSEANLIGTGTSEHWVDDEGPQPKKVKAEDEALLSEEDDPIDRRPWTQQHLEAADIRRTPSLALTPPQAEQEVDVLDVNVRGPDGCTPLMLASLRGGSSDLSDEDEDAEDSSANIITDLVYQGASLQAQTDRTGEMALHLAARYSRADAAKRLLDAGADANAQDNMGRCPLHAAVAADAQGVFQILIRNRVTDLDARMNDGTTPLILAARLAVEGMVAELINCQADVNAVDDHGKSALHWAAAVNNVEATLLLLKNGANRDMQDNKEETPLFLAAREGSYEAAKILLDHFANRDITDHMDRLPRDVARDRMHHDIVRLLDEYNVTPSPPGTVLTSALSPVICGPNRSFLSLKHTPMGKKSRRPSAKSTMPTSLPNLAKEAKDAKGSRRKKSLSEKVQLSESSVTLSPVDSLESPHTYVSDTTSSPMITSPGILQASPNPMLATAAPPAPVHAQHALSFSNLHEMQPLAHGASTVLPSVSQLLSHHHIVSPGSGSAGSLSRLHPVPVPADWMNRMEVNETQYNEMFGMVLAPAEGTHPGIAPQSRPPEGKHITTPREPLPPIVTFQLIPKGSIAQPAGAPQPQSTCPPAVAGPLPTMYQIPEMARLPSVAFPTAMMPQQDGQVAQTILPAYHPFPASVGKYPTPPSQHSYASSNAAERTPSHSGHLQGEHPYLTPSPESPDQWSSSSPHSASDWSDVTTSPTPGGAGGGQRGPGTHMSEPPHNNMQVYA

With `COc1ccc(CCNC(=O)[C@@H]2c3ccccc3C(=O)N(Cc3ccccc3Cl)[C@H]2c2ccc(CO)cc2)cc1`, the composite z-score in experiment [1] is 0.199; in [2], 0.0795; in experiment [3] it was -0.123; in experiment [4], 0.218; in experiment [5], 0.586; in experiment [6], 0.8. Further, the composite z-score in experiment [7] was 1.38; in [9] it was 0.19; in experiment [10], -0.214; in [11] it was 0.533; in experiment [15], 1.65; in experiment [17], -0.0299. Also, the composite z-score is -0.215 in experiment [18], 0.124 in [19] and 0.0121 in [20]. Also, the z-score in experiment [8] is -2.28 (inactive); in [12], -0.874 (inactive); in experiment [13], -0.96 (inactive); in experiment [14] it was 0.35 (inactive); in experiment [16], -0.139 (inactive).
With `COC(=O)[C@@]1(Cc2ccc(F)cc2)[C@H]2c3cc(C(=O)N4CCCC4)n(CCCNc4ncc(C(F)(F)F)cc4Cl)c3C[C@H]2CN1C(=O)c1ccccc1`, the composite z-score in experiment [1] is 0.785; in experiment [2] it was -0.245; in experiment [3], 0.222; in experiment [4], 0.564; in experiment [5], 1.66; in experiment [6], 1.73. Moreover, the composite z-score was 1.3 in experiment [7]; 0.977 in [9]; 0.449 in experiment [10]; -0.954 in experiment [11]; 2.65 in experiment [15]; 0.83 in [17]. For the same molecule, the figures for the composite z-score in [18], in experiment [19] and in experiment [20] were -0.756, 0.696 and 0.476, respectively. The z-score is 0.506 (inactive) in experiment [8]; 1.62 (inactive) in experiment [12]; 2.15 (inactive) in experiment [13]; 2.65 (inactive) in experiment [14]; -0.87 (inactive) in experiment [16].
`C=CC[C@]1(C(=O)NCCCOC)N=C(c2ccc(OCCCO)cc2)O[C@H]1c1ccccc1CN=[N+]=[N-]`: the composite z-score in experiment [1] was 1.07; in experiment [2] it was 0.717; in experiment [3] it was -0.0981; in experiment [4] it was 0.807; in experiment [5] it was 1.49; in [6] it was 1.3. The composite z-score in [7] came out at 1.08; in experiment [9], 0.952; in experiment [10] it was 0.335; in experiment [11], 1.13; in experiment [15] it was 3.15; in experiment [17], 0.248. Besides, the composite z-score in experiment [18] came out at 0.102; in [19] it was 0.854; in experiment [20] it was 0.286. Further, the z-score is 0.373 (inactive) in experiment [8]; -1.5 (inactive) in [12]; 0.998 (inactive) in experiment [13]; -1.71 (inactive) in experiment [14]; -0.483 (inactive) in experiment [16].
For the molecule `COCCOC(=O)N1C(=O)[C@@]2(c3cc(C#CCC(C(=O)OC)C(=O)OC)ccc31)[C@H](c1ccccc1OCCO)N1[C@H](c3ccccc3)[C@H](c3ccccc3)OC(=O)[C@H]1[C@@H]2C(=O)N1CCN(c2ncccn2)CC1`, the composite z-score in [1] was -0.266; in experiment [2], 0.273; in experiment [3], 0.137; in experiment [4], 0.432; in [5], 0.986; in [6] it was 1.32. The composite z-score in experiment [7] is 1.2; in experiment [9], 0.74; in [10] it was 0.03; in experiment [11] it was 1.54; in experiment [15], 3.09; in experiment [17], -0.0557. The composite z-score in experiment [18] is 1.28; in [19], 1.08; in experiment [20], 0.032. The z-score in [8] was -0.796 (inactive); in experiment [12], 2.01 (inactive); in experiment [13], 2.65 (inactive); in experiment [14], 7.01 (inactive); in experiment [16] it was 0.998 (inactive).
On to `COC(=O)[C@@]1(Cc2ccc(OC)cc2)[C@H]2c3cc(C(=O)N(C)C)n(Cc4ccc(S(C)(=O)=O)cc4)c3C[C@H]2CN1C(=O)c1ccccc1`, for which the composite z-score in experiment [1] amounted to 1.12; in experiment [2], 0.325; in [3], 0.27; in experiment [4], 0.178; in experiment [5] it was 1.24; in experiment [6], 1.64. Further, the composite z-score was 1.31 in experiment [7]; 1.46 in experiment [9]; 0.296 in [10]; -0.142 in experiment [11]; 3.4 in [15]; -0.264 in [17]. Further, the composite z-score in [18] is 0.715; in experiment [19], 1.11; in experiment [20] it was 0.0174. In addition, the z-score in experiment [8] was -1.49 (inactive); in [12], -3.22 (inactive); in experiment [13], -0.462 (inactive); in experiment [14], -0.154 (inactive); in experiment [16], 0.0416 (inactive).
